# Measured values as given in PubChem BioAssay (NCATS).
# Active and inactive are the calls of the source. The call rests on the fitted dose curve; in most records, active means well fitted activation curve with a large enough effect; inconclusive means small, poorly fitted or top-dose-only effect; inactive means flat fitted curve, though single readings scatter.
# Test: Confirmation and Secondary Assay for Modulators of Hemoglobin Beta Chain Splicing at IVS2 705 locus (AID 930); further: % of control where 0% means no effect
# Conditions: HeLa EGFP-705 splicing reporter, GFP fluorescence, 48 h; series mostly up to 38.3 µM; activation: at the top concentration
# Text: NIH Chemical Genomics Center [NCGC] NIH Molecular Libraries Screening Centers Network [MLSCN] MLSCN Grant: 1 X01 MH080684-01 PI Name: Dr. Ryszard Kole NCGC Assay Overview: Modulation of Alternative Splicing as Therapy Abnormal splicing is associated with a number of diseases, including cancer and genetic diseases such as cystic fibrosis, muscular dystrophy and beta-thalassemia. Alteration of disease associated splicing patterns provides a promising target for treatment. […] Mutations in the second intron of the b-globin gene at positions 654 or 705 are clinically relevant and cause mis-splicing which results in an out of frame gene product. […] EGFP-705 HeLa Cells as screen system. HeLa cell lines were stably transfected with a construct in which the EGFP (enhanced green fluorescent protein) cDNA was interrupted by the second intron of the beta-globin gene (IVS2-705). The ISV2 intron contains mutations which cause mis-splicing of EGFP and premature termination of EGFP which results in a nonfluorescent protein product. […] Expression of the transgene was driven by the CMV promoter. We concluded that a low molecular weight compound, which restored correct splicing of intron 2 would also generate functional EGFP protein, resulting in a fluorescent signal. Thus, the HeLa cells that express the EGFP-705 construct can be used for validation of splice site specificity of compounds identified in primary screening of the ISV2 654 construct.
# NCGC Assay Protocol Summary: Confirmatory Screening. Freshly thawed HeLa EGFP-705 cells were seeded in 5 ul of optimem media (Invitrogen) containing 2 % fetal calf serum (Hyclone) and 1x penicillin/streptomycin (Invitrogen) at a concentration of 500 cells per well in 1536-well plates. Cells were incubated overnight at 37C in 5% CO2. The next day, cells were treated with DMSO, 500 nM antisense ISV2 654 PNA control oligo, or library compound and allowed to grow at 37C in 5% CO2 for 2 days. The PNA oligo blocked the mutation site in the intron and allowed proper (wild type) splicing to occur, resulting in full length EGFP expression and also allowed for optimization of the assay parameters. Plates were read in the Acumen Explorer (TTP Labtech) using 488 nm laser excitation and 500-520 nm emission PMT filter in a 1 x 8 uM capture mode. Fluorescnet objects ranging in size from 5 to 250 uM were measured and the total peak GFP intensity for each well was used for data analysis. Keywords: Thalassemia, beta-thalassemia, beta-globin, EGFP, ISV2 654, ISV2 705, SSO, PNA, antisense, splicing, MLSMR, MLSCN, NIH Roadmap, qHTS, NCGC
Compound,activation,outcome
c1cncc(-c2nc(NCCN3CCOCC3)c3ccccc3n2)c1,0.21% (inactive),–
CN(C)C(=O)c1ccc(-c2nc(NCc3cccs3)c3ccccc3n2)cc1,0.22% (inactive),–
N#Cc1cccc(-c2cc(-n3ccnc3)ncn2)c1,-0.437% (inactive),–
Cc1ccccc1-c1cncnc1N1CCNCC1,0.46% (inactive),–
CN(C)C(=O)c1ccc(-c2nc(NCc3ccccc3)c3ccccc3n2)cc1,1.43% (inactive),–
Cc1cnc(CNc2ncnc3ccc(-c4ccccc4C#N)cc23)cn1,-0.395% (inactive),–
O=c1c(-c2ccccc2)coc2cc(O)cc(O)c12,-0.225% [at 46.1 µM] (inactive),–
COCCNc1ncnc2ccc(-c3ccccc3CN(C)C)cc12,0.152% (inactive),–
Cc1noc(C)c1-c1nc(NCc2cccnc2)c2ccccc2n1,-0.594% (inactive),–
COc1ccc2[nH]cc(CCNc3ncncc3-c3ccccc3CN(C)C)c2c1,-0.687% (inactive),–
CN(Cc1ccco1)c1ccnc(-c2cccc(NS(C)(=O)=O)c2)n1,4.23% (inactive),–
COc1ccc(CNc2ncncc2-c2ccc3c(c2)OCO3)c(OC)c1,3.07% (inactive),–
Cc1cccc(CNc2ccnc(-c3ccc(C(=O)N(C)C)cc3)n2)c1,1.79% (inactive),–
Cc1cnc(CNc2nc(-c3ccc(N(C)C)cc3)nc3ccccc23)cn1,-0.335% (inactive),–
CN(C)Cc1ccccc1-c1cncnc1NCc1cccs1,0.325% (inactive),–
Cc1ccccc1-c1nc(-n2ccnc2)c2ccccc2n1,1.77% (inactive),–
CC(=O)OC1c2c(ccc3ccc(=O)oc23)OC(C)(C)C1OC(=O)CC(C)C (stereo not given),0.626% (inactive),–
CN(C)C(=O)c1ccc(-c2ccc3ncnc(NCc4cccnc4)c3c2)cc1,-0.0883% (inactive),–
Cc1noc(C)c1-c1nc(N2CCOCC2)c2ccccc2n1,1.01% (inactive),–
O=C(/C=C/c1ccc(O)c(O)c1)OC(Cc1ccc(O)c(O)c1)C(=O)O (stereo not given),1.26% [at 46.1 µM] (inactive),–

Compound,activation,outcome
CC(=O)Oc1c(C)c(C)c2c(c1C)CCC(C)(CCCC(C)CCCC(C)CCCC(C)C)O2 (stereo not given),0.708% [at 46.1 µM] (inactive),–
CN(C)Cc1ccccc1-c1cncnc1NCc1cccnc1,0.174% (inactive),–
O=c1c(O)c(-c2ccc(O)cc2)oc2ccccc12,1.37% [at 46.1 µM] (inactive),–
CNc1ncnc2ccc(-c3cccc(NS(C)(=O)=O)c3)cc12,-0.166% (inactive),–
COC(=O)C1OC(=O)C2OC23[C@]2(C)C(O)CC4C(C)(C)C(OC(C)=O)CC(OC(C)=O)[C@@]4(C)C2CC[C@@]13C (stereo not given in full),–,inactive
Clc1ccccc1-c1cc(NCc2cccnc2)ncn1,0.0179% (inactive),–
COc1cccc(-c2nc(NCc3cnc(C)cn3)c3ccccc3n2)c1,0.988% (inactive),–
Cc1ccccc1-c1nccc(-n2ccnc2)n1,0.0859% (inactive),–
Cc1cccc(CNc2ncncc2-c2cccc(NS(C)(=O)=O)c2)c1,0.151% (inactive),–
c1ccc2c(Nc3ccncc3)nc(-c3ccoc3)nc2c1,4.42% (inactive),–
Cc1cnc(CNc2nc(-c3ccc(C(=O)N(C)C)cc3)nc3ccccc23)cn1,-0.8% (inactive),–
COc1ccc2[nH]cc(CCNc3nc(-c4ccc(C(=O)N(C)C)cc4)nc4ccccc34)c2c1,-0.14% (inactive),–
Nc1c2ccccc2nc2ccccc12 (tested in a mixture with another compound),1.1% [at 46.1 µM] (inactive),–
COc1ccc(CNc2nc(-c3ccc(C(=O)N(C)C)cc3)nc3ccccc23)c(OC)c1,-0.373% (inactive),–
CN(Cc1ccco1)c1ccnc(-c2ccoc2)n1,-0.371% (inactive),–
FC(F)(F)c1ccccc1-c1cncnc1Nc1ccccc1,-0.5% (inactive),–
COc1ccc2[nH]cc(CCNc3ncnc4ccc(-c5ccccc5CN(C)C)cc34)c2c1,-0.659% (inactive),–
CC(=O)Oc1ccc2c(c1)CCC1C2CC[C@]2(C)C(OC(C)=O)CCC12 (stereo not given in full),0.223% [at 46.1 µM] (inactive),–
NC(Cc1ccc(O)c(O)c1)C(=O)O (stereo not given),-0.094% [at 46.1 µM] (inactive),–
Cc1noc(C)c1-c1ccc2ncnc(N(C)Cc3ccco3)c2c1,0.0464% (inactive),–
